Reference: PubChem BioAssay AID743126 (The Scripps Research Institute Molecular Screening Center, 2013)
The campaign covered roughly 370,000 compounds. About 2,100 (0.57%) were called active. This is one part of a sample in which actives are shown more often than they occur.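 How the source made its calls: active means inhibition above mean plus 3 SD of compounds lying within the high and low control bounds (cut at about 19% in these data); inactive means the rest.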

Target: Group 3 secretory phospholipase A2 (Homo sapiens) (UniProt Q9NZ20)
Sequence (Q9NZ20 whole entry, looked up): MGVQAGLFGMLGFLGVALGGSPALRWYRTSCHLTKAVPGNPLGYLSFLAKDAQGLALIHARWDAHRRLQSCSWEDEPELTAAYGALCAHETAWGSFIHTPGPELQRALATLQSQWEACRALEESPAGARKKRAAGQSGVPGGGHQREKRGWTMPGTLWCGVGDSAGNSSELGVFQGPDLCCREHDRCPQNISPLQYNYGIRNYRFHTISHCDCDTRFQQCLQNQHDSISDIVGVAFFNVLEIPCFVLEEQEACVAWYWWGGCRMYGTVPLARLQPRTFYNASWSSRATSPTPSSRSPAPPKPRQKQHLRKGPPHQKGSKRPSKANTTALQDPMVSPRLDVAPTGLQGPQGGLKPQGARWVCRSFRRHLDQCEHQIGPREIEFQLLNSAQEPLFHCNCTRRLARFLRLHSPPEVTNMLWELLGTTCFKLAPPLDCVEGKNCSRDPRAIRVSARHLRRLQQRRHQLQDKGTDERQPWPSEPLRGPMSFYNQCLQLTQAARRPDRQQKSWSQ
Assay: human group III sPLA2 inhibitors, primary screen, biochemical, QFRET, BODIPY PC-A2 liposome substrate (AID 743126);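 further: 0% = median of test compound wells and 100% = no enzyme DMSO wells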
Conditions: QFRET BODIPY PC-A2 liposome hydrolysis, fluorescence; at 12.2 µM; hits give high values

| SMILES | inhibition |
| --- | --- |
| C[C@]12CC[C@H](O)CC1=C([N+](=O)[O-])CC1C2CC[C@@]2(C)C1CC[C@@H]2O (stereo not given in full) | -3.04% (inactive) |
| O=C(COC(=O)c1ccccc1)Nc1ccc(Cl)cc1C(=O)c1ccccc1 | 21.3% (active) |
| C[C@]12CCC3C(CC[C@H]4C[C@@H](O)CC[C@]34C)C1CC[C@@H]2O (stereo not given in full) | 21.1% (active) |
| O=C(CCNS(=O)(=O)c1ccccc1)Nc1ccc(Cl)cc1C(=O)c1ccccc1 | -26.4% (inactive) |
| C[C@]12CCC3C(CC[C@H]4[C@H](O)[C@H](O)CC[C@]34C)C1CC[C@@H]2O (stereo not given in full) | 11.6% (inactive) |
| CC1=CC(=Cc2sc3ccccc3[n+]2C)C=C(C)O1 | 5.85% (inactive) |
| COc1ccc(C(=O)C2CN(C)CC2C(=O)c2ccc(OC)cc2)cc1 (stereo not given) | -10.5% (inactive) |
| C[C@@]1([C@@H](NP(=O)(c2ccccc2)c2ccccc2)c2ccccc2)C[C@H]1CCO | -0.39% (inactive) |
| CN1CCN(C(=S)SCC(=O)Nc2ccc(Cl)cc2C(=O)c2ccccc2)CC1 | -21.3% (inactive) |
| CNC(=O)O/N=C(\N)Cc1csc2ccc(Cl)cc12 | -5.86% (inactive) |
